Among the data in the supplement of paper PMC5919970 are fractional viability values, retold here.

This assay concerns TYKNU. Description: fractional viability relative to vehicle; TYKNU is a high-grade serous ovarian cancer line; higher = less growth inhibition. Particulars: 72 h, genotype: OPA1 knockout (sgOPA1 #2). Summed up:
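TYKNU control cells or lentiCRISPRv2 knockout derivatives were plated at 500 cells per well in duplicate into drug-stamped 384-well plates holding a ~2100-compound library at 2 or 10 μM. Culture was in RPMI 1640 with 10% FBS at 37 °C in 5% CO2, with 72 h of drug treatment. Viability was measured by Cell Titer Glo luminescence, and the averaged duplicate treatment wells were normalised to duplicate control wells at the same plate position.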

Molecules are shown by their SMILES. Where a name gives a salt, the structure may show the parent alone. Whole data set: some 2,000 compounds, median “fractional viability relative to vehicle” near 0.92, cut for the lowest 2% near 0.11. The list comes from a sample in which the lowest values are over-represented; it also holds similar structures and randomly drawn compounds.

Turning to `O=C(O)C1=C[C@@H](O)[C@@H](O)[C@H](O)C1` [Shikimic Acid], the fractional viability by setting is: (2uM) 1.04; (10uM) 0.875.
As to `COC[C@H](NC(=O)c1cnc(C)s1)C(=O)N[C@@H](COC)C(=O)N[C@@H](Cc1ccccc1)C(=O)[C@@]1(C)CO1` [Oprozomib (ONX 0912)], the fractional viability worked out at 0.153 (2uM) and 0.136 (10uM).
In the case of `c1ccc(Cn2c(-c3ccc(OC[C@H](C4CCNCC4)n4c(-c5ccccc5)nc5ccccc54)cc3)nc3ccccc32)cc1` [Deltarasin], the fractional viability runs as follows: (2uM) 1.14; (10uM) 0.0644.
In the same order, the values of `CS(=O)(=O)N1CCN(Cc2cc3nc(-c4cccc5[nH]ncc45)nc(N4CCOCC4)c3s2)CC1` are 0.824 and 0.658.
Taken in the same sequence, the figures for `OCCOc1ccc(/C(=C(/CCCl)c2ccccc2)c2ccccc2)cc1` [Ospemifene] were 0.854 and 0.735.
With `O=C(O)CCCCC(CCSCc1ccccc1)SCc1ccccc1` (stereo not given), the fractional viability (2uM) worked out at 1.23 and the fractional viability (10uM) turned out to be 0.919.
As for `COc1cc2nc(N3CCN(C(=O)C4COc5ccccc5O4)CC3)nc(N)c2cc1OC` (stereo not given) [Doxazosin Mesylate], the fractional viability by setting is: (2uM) 1.1; (10uM) 1.22.
In the same order, the values of `C1=N/C2=N/c3ccc(OCCN4CCCC4)c(c3)COC/C=C/COCc3cccc(c3)C(=C1)N2` [Pacritinib (SB1518)] are 0.318 and 0.0734.
Taken in the same sequence, the figures for `Cc1cc(C(O)=C2C(=O)C(=O)N(CCCN3CCOCC3)C2c2ccncc2)ccc1OCc1ccccc1` (stereo not given) were 0.973 and 0.814.
In the same order, the values of `Cc1ccc(S(=O)(=O)/C=C/C#N)cc1` are 0.121 and 0.09.
Consider `N#C/C(=C1/SC[C@@H](c2ccc(Cl)cc2Cl)S1)n1ccnc1` [Luliconazole], for which the fractional viability was 0.989 (2uM) and 0.818 (10uM).
In the same order, the values of `COc1ccc(/C=C\c2cc(OC)c(OC)c(OC)c2)cc1O` [Combretastatin A4] are 0.313 and 0.292.
As to `Cc1cc(C)c(CNC(=O)c2cc(-c3ccc(N4CCN(C)CC4)nc3)cc3c2c(C)cn3C(C)C)c(=O)[nH]1`, the fractional viability by setting is: (2uM) 0.878; (10uM) 0.945.
Taken in the same sequence, the figures for `COc1ccc(C2=N[C@H](c3ccc(Cl)cc3)[C@H](c3ccc(Cl)cc3)N2C(=O)N2CCNC(=O)C2)c(OC(C)C)c1` [Nutlin-3b] were 0.806 and 0.737.
In the same order, the values of `N#CC(=C(/N)Sc1ccccc1N)/C(C#N)=C(\N)Sc1ccccc1N` are 1.36 and 1.25.
For `CC(C)C[C@H](NC(=O)[C@H](CCc1ccccc1)NC(=O)CN1CCOCC1)C(=O)N[C@@H](Cc1ccccc1)C(=O)N[C@@H](CC(C)C)C(=O)[C@@]1(C)CO1` [Carfilzomib (PR-171)], the fractional viability runs as follows: (2uM) 0.0962; (10uM) 0.146.
For the molecule `CC(=O)c1cc([N+](=O)[O-])c(Sc2cccc(Cl)c2Cl)s1`, the fractional viability runs as follows: (2uM) 0.895; (10uM) 0.2.
In the same order, the values of `CC1(C)C=C(CN2C/C(=C\c3ccc(F)cc3)C(=O)/C(=C/c3ccc(F)cc3)C2)C(C)(C)N1O` are 0.837 and 0.79.
In the same order, the values of `C/C=C1\NC(=O)[C@H]2CSSCC/C=C/[C@H](CC(=O)N[C@H](C(C)C)C(=O)N2)OC(=O)[C@H](C(C)C)NC1=O` [Romidepsin (FK228, Depsipeptide)] are 0.0685 and 0.0492.
In the same order, the values of `Cc1ccc(-n2sc(=O)n(Cc3ccc(F)cc3)c2=O)cc1` are 0.801 and 0.457.
Take `C[C@H]1COC2=C1C(=O)C(=O)c1c2ccc2c1CCCC2(C)C` [Cryptotanshinone]: the fractional viability was 0.361 (2uM) and 0.0832 (10uM).
As for `CC(=O)[C@@]1(O)CC[C@H]2[C@@H]3CCC4=CC(=O)CCC4=C3[C@@H](c3ccc(N(C)C)cc3)C[C@@]21C` [Ulipristal], the fractional viability stood at 0.841 (2uM) and 1.07 (10uM).
In the same order, the values of `CCCCc1oc2ccccc2c1C(=O)c1cc(I)c(OCCN(CC)CC)c(I)c1` [Amiodarone HCl] are 0.994 and 0.867.
Taken in the same sequence, the figures for `C[C@H](CCC(=O)NCCS(=O)(=O)O)[C@H]1CC[C@H]2[C@@H]3[C@@H](O)C[C@@H]4C[C@H](O)CC[C@]4(C)[C@H]3CC[C@]12C` [Sodium Tauroursodeoxycholate (TUDC)] were 0.832 and 0.834.
In the same order, the values of `O=C(O)CCC(=O)Nc1ccc(Br)cn1` [Bikinin] are 0.818 and 0.759.
Consider `O=C1[C@H](Cc2ccc(O)cc2)N2C(=O)CCN(C(=O)NCc3ccccc3)[C@H]2CN1Cc1cccc2ccccc12`, for which the fractional viability came to 0.962 (2uM) and 0.449 (10uM).
In the same order, the values of `Cc1cccc(-c2[nH]c(C(C)(C)C)nc2-c2ccc3nccnc3c2)n1` are 1.28 and 1.26.
Taken in the same sequence, the figures for `CNc1nc(Nc2cn(C(C)(C)C#N)nc2C)ncc1C(F)(F)F` were 0.801 and 0.885.
As to `CO[C@@H](C(=O)N1Cc2[nH]nc(NC(=O)c3ccc(N4CCN(C)CC4)cc3)c2C1)c1ccccc1`, the fractional viability (2uM) amounted to 0.964 and the fractional viability (10uM) was 0.815.
In the same order, the values of `Cc1cccc(-c2[nH]c(C(C)(C)C)nc2-c2ccc3c(c2)OCO3)n1` are 1.2 and 0.682.
